Results filed as inconclusive are left out. Unmarked numbers belong to inactive results. The source made the active and inactive calls. Unless noted, calls come from the whole dose curve; as a rule, active = well fitted curve in the direction sought with a large enough effect in the repeat runs; inconclusive = weak or mixed curves; inactive = no such curve, though single readings can be large; an effect the other way counts as inactive or inconclusive.

Experiment [1] can be described thus: qHTS assay for identifying genotoxic compounds that show differential cytotoxicity against isogenic chicken DT40 cell lines with known DNA damage response pathways - wild type cell line (AID 743012). Note: nearly all actives have a fitted effect of over 60% in size. Note: potency is the fitted concentration of half-maximal effect. In a few lines: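 Parental DNA repair-proficient DT40 cells, 300 per well, were pre-incubated ~0.5 h at 37 C/5% CO2, pin-dosed with compounds in DMSO, then incubated 40 h. Viability was read as CellTiter-Glo luminescence after 30 min at room temperature.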
(In general: qHTS replaces the single test concentration by a dilution series.)

A short description of experiment [2]: qHTS assay for identifying genotoxic compounds that show differential cytotoxicity against isogenic chicken DT40 cell lines with known DNA damage response pathways - Rev3 mutant cell line (AID 743014). Note: nearly all actives have a fitted effect of over 55% in size. Note: potency is the fitted concentration of half-maximal effect.
Experiment [3] is described as follows: qHTS assay for identifying genotoxic compounds that show differential cytotoxicity against isogenic chicken DT40 cell lines with known DNA damage response pathways - Rad54/Ku70 mutant cell line (AID 743015). Note: nearly all actives have a fitted effect of over 60% in size. Note: potency is the fitted concentration of half-maximal effect.
Experiment [4] is described as follows: qHTS assay to identify small molecule antagonists of the androgen receptor (AR) signaling pathway - cell viability counter screen (AID 743033; note: nearly all actives have a fitted effect of over 45% in size).
The target of experiment [5] is Androgen receptor (Homo sapiens) (UniProt P10275). Kind of experiment: qHTS assay to identify small molecule antagonists of the androgen receptor (AR) signaling pathway (AID 743035; active = well fitted inhibition curve with a large enough effect in the signal ratio in the repeat runs, not every such curve was filed as active; the % refers to the signal ratio). In a few lines: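 HEK293 cells stably carrying a UAS-driven beta-lactamase reporter (AR-UAS-bla GripTite) were plated for 4 h at 37C, then given compound and the agonist R1881 and incubated 16 h. Reporter activity was read by LiveBLAzer B/G FRET fluorescence after 2 h at room temperature.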

The target is the same in experiment [6]. Kind of experiment: qHTS assay to identify small molecule agonists of the androgen receptor (AR) signaling pathway (AID 743036; active = well fitted activation curve with a large enough effect in the signal ratio in the repeat runs, with a control signal flat, not every such curve was filed as active; the % refers to the signal ratio). The method, boiled down: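 AR-bla HEK293 cells, 2,000/well; 4 h preincubation 37C/5% CO2; compound (DMSO) 16 h at 37C; LiveBLAzer B/G FRET substrate 2 h RT; fluorescence intensity read-out.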
Experiment [7] in a line: qHTS assay to identify small molecule antagonists of the androgen receptor (AR) signaling pathway using the MDA cell line - cell viability counter screen (AID 743041; note: nearly all actives have a fitted effect of over 45% in size). In a few lines:
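MDA-kb2 AR-luc human breast carcinoma cells (MMTV-luciferase, AR/GR responsive) were treated with compounds plus R1881 agonist for 16 h at 37 °C. Viability was read as CellTiter-Fluor fluorescence in the same wells as the reporter assay.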

Experiment [8] deals with Androgen receptor (Homo sapiens) (UniProt P10275). Kind of experiment: qHTS assay to identify small molecule antagonists of the androgen receptor (AR) signaling pathway using the MDA cell line (AID 743042; note: nearly all actives have a fitted effect of over 55% in size). The method, boiled down:
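MDA-kb2 cells (human breast carcinoma, stably carrying an MMTV-luciferase reporter responsive to AR and GR) were plated at 3,000 cells/well and preincubated 5 hr at 37C, then given compound plus R1881 agonist for 16 h. ONE-Glo luminescence was read.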

The nature of experiment [9]: qHTS assay to identify small molecule antagonists of the thyroid receptor (TR) signaling pathway - cell viability counter screen (AID 743064). Note: nearly all actives have a fitted effect of over 50% in size. The method, boiled down:
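GH3.TRE-Luc cells, 4 h pre-plating; cpd + T3 1 nM final; 37 °C 23.5 h; CellTiter-Fluor 30 min; fluorescence read.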

Experiment [10] can be described thus: qHTS assay to identify small molecule antagonists of the thyroid receptor (TR) signaling pathway (AID 743065). Note: nearly all actives have a fitted effect of over 55% in size. The method, boiled down: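 GH3.TRE-Luc rat pituitary cells carrying two TR response elements driving luciferase were plated for 4 h, given compound plus 1 nM T3 (final), and incubated 23.5 h at 37 C. ONE-Glo luminescence measured reporter inhibition; CellTiter-Fluor fluorescence tracked cytotoxicity.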

The subject of experiment [11] is thyroid hormone receptor (rat, GH3 cells). Kind of experiment: qHTS assay to identify small molecule agonists of the thyroid receptor (TR) signaling pathway (AID 743066; calls by dose curve).
Experiment [12] is described as follows: qHTS assay to identify small molecule antagonists of the estrogen receptor alpha (ER-alpha) signaling pathway - cell viability counter screen (AID 743074; calls by dose curve; note: nearly all actives have a fitted effect of over 45% in size).
Experiment [13] addresses Estrogen receptor (Homo sapiens) (UniProt P03372). Kind of experiment: qHTS assay to identify small molecule agonists of the estrogen receptor alpha (ER-alpha) signaling pathway (AID 743075; calls by dose curve).
The target is the same in experiment [14]. Kind of experiment: qHTS assay to identify small molecule agonists of the estrogen receptor alpha (ER-alpha) signaling pathway using the BG1 cell line (AID 743079). Note: nearly all actives have a fitted effect of over 20% in size. Note: potency is the fitted concentration of half-maximal effect. To be noted: BG1Luc4E2 cells, ERE-luciferase agonist, 22 h.
The nature of experiment [15]: qHTS assay to identify small molecule antagonists of the estrogen receptor alpha (ER-alpha) signaling pathway using the BG1 cell line (AID 743080; calls by dose curve;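 note: BG1 cells stimulated with 17beta-estradiol alongside compound; nearly all actives have a fitted effect of over 25% in size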). In a few lines:
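Luciferase inhibition measured with ONE-Glo after 30 min at RT in BG1Luc4E2 cells given test compounds and 17beta-estradiol for 21.5 h at 37 C; CellTiter-Fluor viability read in the same wells beforehand.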

The nature of experiment [16]: qHTS assay to identify small molecule antagonists of the estrogen receptor alpha (ER-alpha) signaling pathway using the BG1 cell line - cell viability counter screen (AID 743081).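 Note: compound given together with 17beta-estradiol as the ER stimulus; nearly all actives have a fitted effect of over 45% in size.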
The next experiment addresses Aromatase (Homo sapiens) (UniProt P11511). In words: qHTS assay to identify aromatase inhibitors (AID 743083). Note: nearly all actives have a fitted effect of over 55% in size.
Experiment [17] in a line: qHTS assay to identify aromatase inhibitors - cell viability counter screen (AID 743084).
Experiment [18] is described as follows: qHTS assay to identify small molecule antagonists of the glucocorticoid receptor (GR) signaling pathway - cell viability counter screen (AID 720693). Note: nearly all actives have a fitted effect of over 55% in size.
For experiment [19], the target named is Estrogen receptor (Homo sapiens) (UniProt P03372). In words: qHTS assay to identify small molecule antagonists of the estrogen receptor alpha (ER-alpha) signaling pathway (AID 743069; active = well fitted curve in the direction sought with a large enough effect in the signal ratio in the repeat runs, not every such curve was filed as active; the % refers to the signal ratio). The method, boiled down:
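HEK293 cells stably carrying an ER-alpha-UAS-bla beta-lactamase reporter were pre-cultured overnight in 2% charcoal-stripped FBS medium. Test compounds in DMSO were added together with 17beta-estradiol for 18 hr at 37C. Read-out was fluorescence after 2 hr with LiveBLAzer B/G FRET substrate at room temperature.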
% is set by controls: 0 for no effect and ±100 for the full control effect.

Sequence of Estrogen receptor (Homo sapiens) (P03372 whole entry, looked up): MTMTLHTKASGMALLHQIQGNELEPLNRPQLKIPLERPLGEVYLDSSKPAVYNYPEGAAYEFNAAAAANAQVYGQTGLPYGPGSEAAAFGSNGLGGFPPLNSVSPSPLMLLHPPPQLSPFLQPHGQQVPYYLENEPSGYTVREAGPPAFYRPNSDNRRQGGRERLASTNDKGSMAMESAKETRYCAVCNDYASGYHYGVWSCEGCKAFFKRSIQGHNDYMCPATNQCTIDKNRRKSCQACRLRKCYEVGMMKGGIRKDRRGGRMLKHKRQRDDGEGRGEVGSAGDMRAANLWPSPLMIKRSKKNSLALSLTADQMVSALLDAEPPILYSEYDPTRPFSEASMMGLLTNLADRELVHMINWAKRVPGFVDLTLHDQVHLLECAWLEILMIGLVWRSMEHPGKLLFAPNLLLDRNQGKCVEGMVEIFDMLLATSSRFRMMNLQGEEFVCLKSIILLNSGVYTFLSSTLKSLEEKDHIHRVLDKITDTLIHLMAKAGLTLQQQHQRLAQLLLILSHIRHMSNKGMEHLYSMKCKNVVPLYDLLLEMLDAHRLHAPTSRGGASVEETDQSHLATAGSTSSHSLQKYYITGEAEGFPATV
Sequence of Aromatase (Homo sapiens) (P11511 whole entry, looked up): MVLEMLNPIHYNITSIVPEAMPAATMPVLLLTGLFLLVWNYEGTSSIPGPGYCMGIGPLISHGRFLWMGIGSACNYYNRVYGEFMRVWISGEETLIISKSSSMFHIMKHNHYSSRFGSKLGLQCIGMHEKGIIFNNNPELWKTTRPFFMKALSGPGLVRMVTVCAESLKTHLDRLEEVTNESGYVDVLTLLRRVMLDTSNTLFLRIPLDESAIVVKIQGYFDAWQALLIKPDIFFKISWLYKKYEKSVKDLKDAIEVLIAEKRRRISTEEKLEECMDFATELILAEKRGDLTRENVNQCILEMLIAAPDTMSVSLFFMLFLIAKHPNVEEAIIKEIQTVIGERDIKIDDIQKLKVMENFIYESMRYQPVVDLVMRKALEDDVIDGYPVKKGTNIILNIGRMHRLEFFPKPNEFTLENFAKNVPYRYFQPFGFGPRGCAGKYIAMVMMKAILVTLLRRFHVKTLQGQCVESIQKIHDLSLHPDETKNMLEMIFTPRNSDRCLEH
Sequence of Androgen receptor (Homo sapiens) (P10275 whole entry, looked up): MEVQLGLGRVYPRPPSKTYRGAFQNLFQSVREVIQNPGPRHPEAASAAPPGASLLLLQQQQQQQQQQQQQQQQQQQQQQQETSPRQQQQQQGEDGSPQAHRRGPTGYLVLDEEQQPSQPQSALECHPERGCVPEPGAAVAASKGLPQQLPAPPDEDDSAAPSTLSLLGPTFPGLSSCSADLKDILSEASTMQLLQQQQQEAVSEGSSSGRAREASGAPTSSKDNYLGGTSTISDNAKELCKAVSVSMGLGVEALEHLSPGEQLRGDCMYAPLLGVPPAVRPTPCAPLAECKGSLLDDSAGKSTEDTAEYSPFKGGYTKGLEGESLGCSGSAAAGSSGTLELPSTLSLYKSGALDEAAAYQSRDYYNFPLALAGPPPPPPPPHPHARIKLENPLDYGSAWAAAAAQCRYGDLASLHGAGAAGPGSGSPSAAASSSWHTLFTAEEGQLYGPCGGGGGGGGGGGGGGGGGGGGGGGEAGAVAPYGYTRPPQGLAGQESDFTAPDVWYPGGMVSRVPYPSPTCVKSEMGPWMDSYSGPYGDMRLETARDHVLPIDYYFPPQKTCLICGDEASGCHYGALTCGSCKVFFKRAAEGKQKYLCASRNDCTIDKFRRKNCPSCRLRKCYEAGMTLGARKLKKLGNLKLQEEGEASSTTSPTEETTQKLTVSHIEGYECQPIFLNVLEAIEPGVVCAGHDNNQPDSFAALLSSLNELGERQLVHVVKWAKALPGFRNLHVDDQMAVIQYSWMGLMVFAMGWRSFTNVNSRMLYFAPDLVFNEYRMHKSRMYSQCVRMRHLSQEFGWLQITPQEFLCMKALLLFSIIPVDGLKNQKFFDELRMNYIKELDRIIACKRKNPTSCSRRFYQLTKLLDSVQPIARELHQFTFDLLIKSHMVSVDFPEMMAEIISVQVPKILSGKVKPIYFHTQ

For `OP(O)c1ccccc1`, the Potency entry in experiment [1], in [2], in [3], in experiment [4], in experiment [5] and in experiment [7] was “inactive” in each case. The Potency result in [8], in [9], in experiment [10], in experiment [11], in experiment [12] and in [13] was “inactive” throughout. In addition, the Potency result (in [15]; in experiment [16]; in the experiment with Aromatase (Homo sapiens); in [17]) was “inactive” each time. In experiment [6], the call was inactive. For the same compound, the activation in [14] (at 95 µM (top of the series)) is 6.24%.
Turning to `CCOC(=O)Nc1cccc(OC(=O)Nc2ccccc2)c1`, the Potency entry in experiment [18], in experiment [1], in experiment [4], in [7], in experiment [9] and in [10] was “inactive” in each case. The Potency entry (in [11]; in [12]; in experiment [13]; in [16]; with Aromatase (Homo sapiens); in experiment [17]) was “inactive” throughout. Further, the Potency in experiment [14] is 27.3 µM (active).
As to `CCCCS(=O)(=O)Cl`, the Potency result in experiment [18], in experiment [2], in [4], in experiment [7], in experiment [9] and in [10] was “inactive” throughout. The Potency entry (in [11]; in experiment [12]; in [16]; with Aromatase (Homo sapiens); in experiment [17]) was “inactive” in each case.
As for `CC#Cc1cc(C)nc(Nc2ccccc2)n1`, the Potency was 54.4 µM (active) in [1], 61.1 µM (active) in [2] and 54.4 µM (active) in experiment [3]. In addition, the Potency result in experiment [4], in [7], in experiment [9], in [10], in [11] and in experiment [13] was “inactive” in each case. In addition, the Potency entry (in experiment [16]; in the experiment with Aromatase (Homo sapiens); in [17]) was “inactive” throughout.
In the case of `CCN(CCO)CCn1c(Cc2ccccc2)nc2c1c(=O)n(C)c(=O)n2C`, the Potency entry in experiment [18], in experiment [1], in experiment [4], in [7], in [10] and in [11] was “inactive” in each case. Further, the Potency entry (in experiment [19]; in experiment [12]; in experiment [13]; in experiment [15]; in the experiment with Aromatase (Homo sapiens); in experiment [17]) was “inactive” throughout. In addition, in experiment [14] (at 70.3 µM (top of the series)), the activation is 6.52%.
`CCN(CC)C1CCCCC1`: the Potency result in experiment [18], in experiment [2], in experiment [4], in experiment [5], in experiment [7] and in experiment [8] was “inactive” each time. The Potency entry in [9], in experiment [10], in experiment [11], in experiment [19], in experiment [12] and in experiment [13] was “inactive” in each case. For the same compound, the Potency result (in experiment [15]; in [16]; with Aromatase (Homo sapiens); in experiment [17]) was “inactive” in each case. The compound was classed as inactive in experiment [6]. For the same compound, the activation in [14] (at 70.3 µM (top of the series)) was 6.19%.
In the case of `O=S1(=O)OCCO1`, the Potency result in experiment [1], in experiment [2], in [3], in [4], in [5] and in experiment [7] was “inactive” in each case. For the same compound, the Potency result (in [8]; in [10]; in experiment [11]; in experiment [12]; in [16]; in the experiment with Aromatase (Homo sapiens)) was “inactive” throughout. Also, the Potency entry in experiment [17] was “inactive”. The outcome in experiment [6] was inactive.
In the case of `CCSC(=O)Cl`, the Potency result in experiment [18], in experiment [1], in [4], in [5], in [7] and in experiment [8] was “inactive” in each case. Further, the Potency result in [9], in experiment [10], in [11], in experiment [12], in [13] and in experiment [15] was “inactive” each time. Besides, the Potency entry (in experiment [16]; with Aromatase (Homo sapiens); in [17]) was “inactive” throughout.
`NC1(c2ccccc2)CCCCC1`: the Potency entry in experiment [18], in [4], in [7], in [11], in [19] and in [12] was “inactive” in each case. For the same compound, the Potency result (in experiment [13]; in [15]; in [16]; with Aromatase (Homo sapiens); in experiment [17]) was “inactive” each time. In [1], the Potency was 60.6 µM (active). Moreover, in [14] (at 70.3 µM (top of the series)), the activation is 0.0889%.
`COC(=O)[C@@H](N)CCCN/C(N)=N/[N+](=O)[O-]`: the Potency result in experiment [18], in [1], in experiment [7], in [9], in experiment [11] and in [12] was “inactive” each time. For the same compound, the Potency entry (in [16]; with Aromatase (Homo sapiens); in [17]) was “inactive” throughout.
Consider `Cl/C=C/CCl`, for which the Potency result in [1], in experiment [2], in experiment [3], in [4], in experiment [7] and in [9] was “inactive” in each case. For the same compound, the Potency result (in [11]; in [12]; in [16]; with Aromatase (Homo sapiens); in experiment [17]) was “inactive” each time.
Consider `CN1COCN(Cc2cnc(Cl)s2)/C1=N\[N+](=O)[O-]`, for which the Potency entry in experiment [18], in [1], in experiment [4], in experiment [7], in experiment [9] and in experiment [11] was “inactive” throughout. Further, the Potency result (in experiment [16]; with Aromatase (Homo sapiens); in experiment [17]) was “inactive” each time.
On to `O=C(NC(O)C(Cl)(Cl)Cl)NC(O)C(Cl)(Cl)Cl` (centres undefined), for which the Potency result in experiment [1], in experiment [2], in experiment [3], in experiment [4], in experiment [7] and in experiment [9] was “inactive” throughout. In addition, the Potency entry in experiment [10], in [11], in [19], in experiment [12], in experiment [13] and in [15] was “inactive” in each case. Besides, the Potency result (in [16]; in the experiment with Aromatase (Homo sapiens); in experiment [17]) was “inactive” each time. Besides, the activation in experiment [14] (at 70.3 µM (top of the series)) was 4.91%.
`CCN[C@@H](C)Cc1ccccc1`: the Potency entry in experiment [18], in experiment [1], in [4], in experiment [5], in experiment [7] and in [8] was “inactive” in each case. Further, the Potency result in experiment [9], in experiment [11], in experiment [19], in [12], in [13] and in experiment [15] was “inactive” in each case. Besides, the Potency result (in experiment [16]; with Aromatase (Homo sapiens); in experiment [17]) was “inactive” throughout. Moreover, the outcome in [6] was inactive. In [14] (at 95 µM (top of the series)), the activation is 0.895%.
`COc1ccc(CN2CCNCC2)c(OC)c1OC`: the Potency result in [1], in experiment [2], in experiment [3], in experiment [4], in experiment [7] and in [9] was “inactive” each time. In addition, the Potency entry in [10], in experiment [11], in [12], in experiment [13], in experiment [15] and in experiment [16] was “inactive” each time. Also, the Potency result (in the experiment with Aromatase (Homo sapiens); in experiment [17]) was “inactive” each time. Also, in experiment [14] (at 32.5 µM (top of the series)), the activation was 3.39%.
`NCC1(CC(=O)O)CCCCC1`: the Potency entry in experiment [18], in [1], in [3], in [7], in [9] and in [11] was “inactive” throughout. The Potency entry (in experiment [12]; in experiment [16]; with Aromatase (Homo sapiens); in experiment [17]) was “inactive” throughout.

(Values after PubChem BioAssay (Tox21).)
